Drawing on PubChem BioAssay (NCI), this text covers growth for 15 molecules.

Test systems include T-47D breast; BT-549 breast; MDA-MB-435 melanoma; SW-620 colon; MCF7 breast; HCT-116 colon; HCC-2998 colon; KM12 colon.
Common to all, as to experiment: NCI-60 one-dose screen, 48 h (100 = growth as untreated, 0 = no growth, -100 = all killed)
What all share (details): 10 µM unless noted

The panel holds about 83,000 compounds, 20% with a hit somewhere; the sample as a whole holds those more often.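 Single-dose data. Exposure time 48 hours. Values below 10 considered active.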 Values without a mark were called inactive. The source made the active and inactive calls.

For the molecule `COc1cc2c(cc1OC)-c1ccc3cc4c(cc3c1N(CCCn1ccnc1)C2)OCO4`, the growth was -18.4% (active) in the experiment with T-47D breast; 32.1% in the experiment on BT-549 breast; 61.1% in the experiment on MDA-MB-435 melanoma; 39.3% in the experiment with SW-620 colon; 14% with MCF7 breast; 20% in the experiment with HCT-116 colon. Besides, the growth in the experiment with HCC-2998 colon is 82.8%; in the experiment with KM12 colon it was 76.1%.

For the molecule `COc1ccc(/C=C2\COc3ccc(O)cc3C2=O)c(OC)c1`, the growth with T-47D breast was 56.4%; in the experiment with BT-549 breast, 57.8%; in the experiment with MDA-MB-435 melanoma, -30% (active); in the experiment with SW-620 colon it was 54.9%; in the experiment with MCF7 breast it was 54.7%; with HCT-116 colon, 61.9%. Further, the figures for the growth in the experiment with HCC-2998 colon and in the experiment on KM12 colon were 89.2% and 24.8%, respectively.

On to `O=C(NCCOCCOCCNc1cccc2c1C(=O)N(C1CCCNC1=O)C2=O)c1cc2c(o1)C(=O)c1ccccc1C2=O` (stereo not given), for which the growth in the experiment with T-47D breast was 14.9%; with BT-549 breast it was -94.7% (active); in the experiment on MDA-MB-435 melanoma, -94.1% (active); in the experiment on SW-620 colon, -6.93% (active); with MCF7 breast, -63.3% (active); with HCT-116 colon it was 0.0602% (active). For the same molecule, the growth with HCC-2998 colon is -56.2% (active); in the experiment on KM12 colon, -14.2% (active).

In the case of `O=C1Nc2ccccc2SC1c1ccccc1Cl` (stereo not given), the growth was 92.9% in the experiment with T-47D breast; 82.9% with BT-549 breast; -12.6% (active) in the experiment on MDA-MB-435 melanoma; 75.5% in the experiment on SW-620 colon; 119% with MCF7 breast; 105% in the experiment with HCT-116 colon. For the same molecule, the growth is 124% with HCC-2998 colon and 53.7% in the experiment with KM12 colon.

Turning to `O=C(CC12CC3CC(CC(C3)C1)C2)NCCOCCOCCNC(=O)c1cc2c(o1)C(=O)c1ccccc1C2=O`, the growth is -11.8% (active) with T-47D breast; -93.7% (active) in the experiment with BT-549 breast; -97.7% (active) in the experiment with MDA-MB-435 melanoma; -28.4% (active) in the experiment with SW-620 colon; -68.4% (active) in the experiment with MCF7 breast; -8.18% (active) in the experiment with HCT-116 colon. Besides, the figures for the growth in the experiment on HCC-2998 colon and in the experiment with KM12 colon were -86.9% (active) and -23.9% (active), respectively.

With `O=C1c2cccc3c(-c4ccc(-c5nc6c7ccccc7c7ccccc7c6[nH]5)cc4)ccc(c23)C(=O)N1CCN1CCNCC1`, the growth was 67.5% with T-47D breast; 95.4% with BT-549 breast; 100% in the experiment on MDA-MB-435 melanoma; 25.2% in the experiment with SW-620 colon; -6.7% (active) in the experiment on MCF7 breast; -12.3% (active) in the experiment on HCT-116 colon. Moreover, the growth in the experiment on HCC-2998 colon is 85.5%; in the experiment on KM12 colon, 21.6%.

Consider `N#Cc1c(-c2ccccc2)nc(SCC2CO2)nc1N1CCOCC1` (stereo not given), for which the growth with T-47D breast was 15.4%; in the experiment with BT-549 breast it was 11.4%; with MDA-MB-435 melanoma, 69.3%; in the experiment with SW-620 colon it was 84.4%; in the experiment on MCF7 breast, 44.8%; in the experiment with HCT-116 colon, 95%. In addition, the growth in the experiment on HCC-2998 colon was 101%; in the experiment with KM12 colon, 87.1%.

Regarding `Cc1[nH]c(-c2nc3ccccc3[nH]2)c(C)c1C(=O)N1CCOCC1`, the growth with T-47D breast was 99.1%; in the experiment on BT-549 breast, 99%; in the experiment on MDA-MB-435 melanoma, 99.7%; in the experiment with SW-620 colon, 96.3%; with MCF7 breast, 93.3%; in the experiment with HCT-116 colon, 101%. Moreover, the growth in the experiment with HCC-2998 colon was 97.9%; in the experiment with KM12 colon it was 105%.

As to `CN(C)CCn1cc(-c2ccc3c(Nc4ccc(CC(=O)Nc5cccc(F)c5)cc4)ncnc3c2)cn1`, the growth with T-47D breast is -39.7% [30 µM] (active); with BT-549 breast, -9.36% [30 µM] (active); in the experiment on MDA-MB-435 melanoma, -71.7% [30 µM] (active); with SW-620 colon, -64.2% [30 µM] (active); in the experiment with MCF7 breast it was -56.9% [30 µM] (active); in the experiment with HCT-116 colon it was -11.9% [30 µM] (active). Further, the growth with HCC-2998 colon was -91.5% [30 µM] (active); in the experiment on KM12 colon, -83.6% [30 µM] (active).

For the molecule `CCOC(=O)c1cnn2c(-c3ccc(Cl)cc3)nc(NCc3ccccc3)nc12`, the growth in the experiment with T-47D breast was 43.3%; with BT-549 breast it was 101%; in the experiment with MDA-MB-435 melanoma it was 56.2%; in the experiment with SW-620 colon, 4.94% (active); in the experiment on MCF7 breast it was 5.18% (active); with HCT-116 colon it was -15.5% (active). The growth with HCC-2998 colon is 83.9%; with KM12 colon, 54%.

Turning to `CNC(=O)NCC1OC(n2cnc3c(NC(=O)Nc4ccccc4)ncnc32)C2OC(C)(C)OC12` (stereo not given), the growth is 74.7% with T-47D breast; 71.7% in the experiment on BT-549 breast; 101% in the experiment with MDA-MB-435 melanoma; 91.1% with SW-620 colon; 85.4% in the experiment with MCF7 breast; 81.1% in the experiment on HCT-116 colon. Besides, the growth in the experiment on HCC-2998 colon was 95.5%; in the experiment on KM12 colon, 89.9%.

For the molecule `CN(C)c1cnccn1`, the growth in the experiment on T-47D breast is 75.9%; in the experiment on BT-549 breast, 73%; in the experiment on MDA-MB-435 melanoma it was 100%; with SW-620 colon, 88.7%; with MCF7 breast it was 87.3%; in the experiment on HCT-116 colon it was 97.3%. In addition, the values for the growth in the experiment with HCC-2998 colon and in the experiment on KM12 colon were 112% and 103%, respectively.

As for `O=C(c1ccccc1)c1ccc(Cl)c([N+](=O)[O-])c1`, the growth in the experiment with T-47D breast is 71.5%; with BT-549 breast, 106%; in the experiment on MDA-MB-435 melanoma it was 89.5%; with SW-620 colon, 16.8%; in the experiment on MCF7 breast, 91.3%; in the experiment with HCT-116 colon, 45.2%. For the same molecule, the growth in the experiment on HCC-2998 colon is 88.4%; with KM12 colon, 106%.

As for `Cc1c(C(N)=O)sc2nc(C)n(/N=c3\scc(-c4ccccc4)n3Cc3ccccc3)c(=O)c12`, the growth in the experiment on T-47D breast is 34.7%; in the experiment on BT-549 breast it was -6.7% (active); in the experiment with MDA-MB-435 melanoma, 12.2%; in the experiment with SW-620 colon it was 12.5%; with MCF7 breast, 17.3%; in the experiment on HCT-116 colon, 29.1%. Moreover, the figures for the growth in the experiment with HCC-2998 colon and in the experiment with KM12 colon were 57.1% and 13.6%, respectively.

Take `O=C(/C=C/C12c3ccccc3C(c3ccccc31)C1C(=O)N(c3ccccc3)C(=O)C12)c1ccc(Cl)cc1` (stereo not given): the growth in the experiment with T-47D breast is 30.4%; with BT-549 breast, 16.1%; in the experiment on MDA-MB-435 melanoma, 0.197% (active); with SW-620 colon it was 7.56% (active); in the experiment on MCF7 breast, 18.4%; in the experiment on HCT-116 colon it was -18% (active). Besides, the figures for the growth in the experiment on HCC-2998 colon and in the experiment on KM12 colon were -24% (active) and 7.23% (active), respectively.
